# According to article PMC5540273 (PLoS ONE, 2017):
# “And” between values parts separate entries of the source, which are not always exact repeats. Identical values can stand only once. Like-named read-outs stand apart in the source and are kept apart here.
# Tests used:
# Settings in all cases: concentration: 1 μM, replicates: in singlicate, n = 1
# CHEK1 = system: CHEK1
# CHEK2 = system: CHEK2
# CIT = system: CIT
# CLK1 = system: CLK1
# CLK2 = system: CLK2
# CLK3 = system: CLK3
# CLK4 = system: CLK4
# CSF1R-autoinhibited = system: CSF1R-autoinhibited
# CSF1R = system: CSF1R
# CSK = system: CSK
# CSNK1A1L = system: CSNK1A1L
# CSNK1A1 = system: CSNK1A1
# CSNK1D = system: CSNK1D
# CSNK1E = system: CSNK1E
# CSNK1G1 = system: CSNK1G1
# CSNK1G2 = system: CSNK1G2
# CSNK1G3 = system: CSNK1G3
# CSNK2A1 = system: CSNK2A1
# CSNK2A2 = system: CSNK2A2
# CTK = system: T1, CTK
# T1 construct: gene MATK
# 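Note: KINOMEscan kinase panel screen.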
smiles,measurement,setting,value
Cl.Cl.Cl.Fc1ccc(-c2ncn(C3CCNCC3)c2-c2ccnc(Nc3ccccc3)n2)cc1 [SB-238039],%Inh,CHEK1,0%
same,%Inh,CHEK2; 1 µM,0% and 39%
same,%Inh,CIT; 1 µM,99.5% and 97.5%
same,%Inh,CLK1; 1 µM,0% and 1%
same,%Inh,CLK2,0%
same,%Inh,CLK3; 1 µM,6% and 21%
same,%Inh,CLK4; 1 µM,37% and 14%
same,%Inh,CSF1R-autoinhibited; 1 µM,27% and 19%
same,%Inh,CSF1R; 1 µM,1% and 14%
same,%Inh,CSK; 1 µM,0% and 10%
same,%Inh,CSNK1A1L,98.9%
same,%Inh,CSNK1A1,97.7%
same,%Inh,CSNK1D; 1 µM,95.2% and 93.4%
same,%Inh,CSNK1E,99.9%
same,%Inh,CSNK1G1; 1 µM,78% and 75%
same,%Inh,CSNK1G2; 1 µM,99.5% and 98.9%
same,%Inh,CSNK1G3; 1 µM,99.2% and 96.6%
same,%Inh,CSNK2A1; 1 µM,0% and 19%
same,%Inh,CSNK2A2; 1 µM,0% and 25%
same,%Inh,CTK; 1 µM,40% and 1%
Cc1c(Cn2c(C)nn3c(=O)cc(N4CCOC(C)C4)nc23)cccc1C(F)(F)F (centres unmarked) [GSK2344444],%Inh,CHEK1,10%
same,%Inh,CHEK2,0%
same,%Inh,CIT,9%
same,%Inh,CLK1,29%
same,%Inh,CLK2,0%
same,%Inh,CLK3,0%
same,%Inh,CLK4,13%
same,%Inh,CSF1R-autoinhibited,0%
same,%Inh,CSF1R,0%
same,%Inh,CSK,0%
same,%Inh,CSNK1A1L,0%
same,%Inh,CSNK1A1,0%
same,%Inh,CSNK1D,0%
same,%Inh,CSNK1E,0%
same,%Inh,CSNK1G1,0%
same,%Inh,CSNK1G2,0%
same,%Inh,CSNK1G3,18%
same,%Inh,CSNK2A1,12%
same,%Inh,CSNK2A2,9%
same,%Inh,CTK,2%
CN(C(=O)c1ccc(-c2cc(-c3c[nH]nc3-c3ccccn3)ccn2)cc1)C1CCOCC1 [GW810083],%Inh,CHEK1,0%
same,%Inh,CHEK2,12%
same,%Inh,CIT,5%
same,%Inh,CLK1,23%
same,%Inh,CLK2,0%
same,%Inh,CLK3,0%
same,%Inh,CLK4,0%
same,%Inh,CSF1R-autoinhibited,31%
same,%Inh,CSF1R,20%
same,%Inh,CSK,0%
same,%Inh,CSNK1A1L,8%
same,%Inh,CSNK1A1,37%
same,%Inh,CSNK1D,29%
same,%Inh,CSNK1E,42%
same,%Inh,CSNK1G1,5%
same,%Inh,CSNK1G2,0%
same,%Inh,CSNK1G3,0%
same,%Inh,CSNK2A1,0%
same,%Inh,CSNK2A2,0%
same,%Inh,CTK,5%
CN1c2ccc(NCc3ccc(F)cc3)cc2-c2c(cnn2C)S1(=O)=O,%Inh,CHEK1,0%
same,%Inh,CHEK2,0%
same,%Inh,CIT,0%
same,%Inh,CLK1,0%
same,%Inh,CLK2,0%
same,%Inh,CLK3,0%
same,%Inh,CLK4,0%
same,%Inh,CSF1R-autoinhibited,1%
same,%Inh,CSF1R,0%
same,%Inh,CSK,0%
same,%Inh,CSNK1A1L,0%
same,%Inh,CSNK1A1,0%
same,%Inh,CSNK1D,2%
same,%Inh,CSNK1E,3%
same,%Inh,CSNK1G1,0%
same,%Inh,CSNK1G2,0%
same,%Inh,CSNK1G3,0%
same,%Inh,CSNK2A1,0%
same,%Inh,CSNK2A2,0%
same,%Inh,CTK,0%
CCn1cnc2c(N)ncnc21 [GW345098],%Inh,CHEK1,12%
same,%Inh,CHEK2,0%
same,%Inh,CIT,6%
same,%Inh,CLK1,30%
same,%Inh,CLK2,18%
same,%Inh,CLK3,69%
same,%Inh,CLK4,1%
same,%Inh,CSF1R-autoinhibited,0%
same,%Inh,CSF1R,0%
same,%Inh,CSK,0%
same,%Inh,CSNK1A1L,14%
same,%Inh,CSNK1A1,28%
same,%Inh,CSNK1D,21%
same,%Inh,CSNK1E,55%
same,%Inh,CSNK1G1,9%
same,%Inh,CSNK1G2,0%
same,%Inh,CSNK1G3,16%
same,%Inh,CSNK2A1,12%
same,%Inh,CSNK2A2,19%
same,%Inh,CTK,51%
NCCNS(=O)(=O)c1ccc(-c2ccnc3[nH]ccc23)cc1 [GSK977617],%Inh,CHEK1; 1 µM,8% and 21%
same,%Inh,CHEK2; 1 µM,72% and 63%
same,%Inh,CIT; 1 µM,65% and 48%
same,%Inh,CLK1; 1 µM,95.5% and 95.4%
same,%Inh,CLK2; 1 µM,94.8% and 95.5%
same,%Inh,CLK3; 1 µM,64% and 83%
same,%Inh,CLK4; 1 µM,97.7% and 96%
same,%Inh,CSF1R-autoinhibited; 1 µM,11% and 0%
same,%Inh,CSF1R; 1 µM,46% and 19%
same,%Inh,CSK,0%
same,%Inh,CSNK1A1L; 1 µM,76% and 61%
same,%Inh,CSNK1A1; 1 µM,88% and 93.1%
same,%Inh,CSNK1D; 1 µM,77% and 70%
same,%Inh,CSNK1E; 1 µM,85% and 86%
same,%Inh,CSNK1G1; 1 µM,20% and 0%
same,%Inh,CSNK1G2; 1 µM,58% and 24%
same,%Inh,CSNK1G3; 1 µM,51% and 59%
same,%Inh,CSNK2A1; 1 µM,72% and 56%
same,%Inh,CSNK2A2; 1 µM,63% and 56%
same,%Inh,CTK,0%
CC(=O)Nc1ccc(COc2ccc(Nc3ccnc4cc(-c5ccccn5)ccc34)cc2)cc1.Cl [GW440148],%Inh,CHEK1,1%
same,%Inh,CHEK2,29%
same,%Inh,CIT,20%
same,%Inh,CLK1,35%
same,%Inh,CLK2,0%
same,%Inh,CLK3,0%
same,%Inh,CLK4,0%
same,%Inh,CSF1R-autoinhibited,32%
same,%Inh,CSF1R,99.3%
same,%Inh,CSK,36%
same,%Inh,CSNK1A1L,0%
same,%Inh,CSNK1A1,0%
same,%Inh,CSNK1D,24%
same,%Inh,CSNK1E,33%
same,%Inh,CSNK1G1,9%
same,%Inh,CSNK1G2,0%
same,%Inh,CSNK1G3,29%
same,%Inh,CSNK2A1,5%
same,%Inh,CSNK2A2,11%
same,%Inh,CTK,3%
NS(=O)(=O)c1cccc(-c2ccc3ncc(N4CCOCC4)nc3c2)c1 [GSK1535721],%Inh,CHEK1,0%
same,%Inh,CHEK2,37%
same,%Inh,CIT,7%
same,%Inh,CLK1,11%
same,%Inh,CLK2,12%
same,%Inh,CLK3,0%
same,%Inh,CLK4,18%
same,%Inh,CSF1R-autoinhibited,8%
same,%Inh,CSF1R,0%
same,%Inh,CSK,0%
same,%Inh,CSNK1A1L,0%
same,%Inh,CSNK1A1,0%
same,%Inh,CSNK1D,16%
same,%Inh,CSNK1E,0%
same,%Inh,CSNK1G1,12%
same,%Inh,CSNK1G2,0%
same,%Inh,CSNK1G3,19%
same,%Inh,CSNK2A1,4%
same,%Inh,CSNK2A2,18%
same,%Inh,CTK,0%
O=C(c1ccc(-c2cc(-c3c[nH]nc3-c3ccccn3)ccn2)cc1)N1CCOCC1 [GW812171],%Inh,CHEK1,0%
same,%Inh,CHEK2,0%
same,%Inh,CIT,0%
same,%Inh,CLK1,0%
same,%Inh,CLK2,0%
same,%Inh,CLK3,0%
same,%Inh,CLK4,0%
same,%Inh,CSF1R-autoinhibited,12%
same,%Inh,CSF1R,16%
same,%Inh,CSK,51%
same,%Inh,CSNK1A1L,0%
same,%Inh,CSNK1A1,32%
same,%Inh,CSNK1D,49%
same,%Inh,CSNK1E,17%
same,%Inh,CSNK1G1,19%
same,%Inh,CSNK1G2,0%
same,%Inh,CSNK1G3,0%
same,%Inh,CSNK2A1,0%
same,%Inh,CSNK2A2,0%
same,%Inh,CTK,49%
Fc1ccc(-c2ncn(CCCN3CCOCC3)c2-c2ccccn2)cc1 [SB-211742],%Inh,CHEK1,0%
same,%Inh,CHEK2,0%
same,%Inh,CIT,8%
same,%Inh,CLK1,8%
same,%Inh,CLK2,8%
same,%Inh,CLK3,3%
same,%Inh,CLK4,0%
same,%Inh,CSF1R-autoinhibited,0%
same,%Inh,CSF1R,0%
same,%Inh,CSK,0%
same,%Inh,CSNK1A1L,0%
same,%Inh,CSNK1A1,36%
same,%Inh,CSNK1D,10%
same,%Inh,CSNK1E,9%
same,%Inh,CSNK1G1,5%
same,%Inh,CSNK1G2,0%
same,%Inh,CSNK1G3,0%
same,%Inh,CSNK2A1,0%
same,%Inh,CSNK2A2,0%
same,%Inh,CTK,0%
